Compound activity (PubChem)
This is a sample that favours compounds with a hit; in the whole collection about 4.2% have one here.
Mito fusion act: mitochondrial division inhibition or fusion activation | S. cerevisiae fusion-defective mutant growth rescue, CellTiterGlo 48 h | Potency, µM (titrated, usually from 46.1 µM), most hits filed as activators | 0.23% of 320,000 active; note: nearly all actives have a fitted effect of over 45% in size
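S. cerevisiae fusion-defective temperature-sensitive mutants (e.g. fzo1-1, mgm1-5) grown 48 h at 37C in YPEG (ethanol/glycerol non-fermentable) medium with 23 nl compound per well; growth rescue read as CellTiterGlo luminescence.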
AT treatment: candidate therapy for ataxia-telangiectasia; 0.19% of 320,000 active; F2112 A-T fibroblasts, KAP-1 phosphorylation AlphaLISA; neocarzinostatin DNA damage 30 min before lysis; AID 485349; Potency, µM (series often up to 57.5 µM), most hits filed as activators; note: nearly all actives have a fitted effect of over 45% in size
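ATM-like activity read as KAP-1 phosphorylation via AlphaLISA donor/acceptor antibody pairs after lysis and 6 hr at 25C. Cells were ATM-null patient fibroblasts (F2112, hTERT), dosed 60 min, then exposed to the DSB inducer NCS for 30 min.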
SW480 rereplic: DNA re-replication induction in SW480 cells; Potency, µM (doses to about 46.1 µM), hits mostly activators; AID 624297; SW480 DNA re-replication, Hoechst DNA content imaging, 48 h; 1.8% of 340,000 active; note: nearly all actives have a fitted effect of over 55% in size
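Image-based DNA-content assay: after two days of treatment, nuclei were labelled with the DNA dye Hoechst and imaged, and hits were compounds raising the count of nuclei showing high fluorescence intensity.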
MCF10A rerep: DNA re-replication induction in MCF 10a cells; 2.9% of 350,000 active; Potency, µM (highest dose often 46.1 µM), most hits filed as activators; MCF 10A DNA re-replication, Hoechst nuclear intensity, 48 h; note: nearly all actives have a fitted effect of over 50% in size
Integrin act MD: integrin-mediated muscular dystrophy alleviation activation. alpha7betagal myoblasts, beta-gal FDG fluorescence, 48 h. Potency, µM (doses to about 38.3 µM), actives largely listed as activators. 0.064% of 350,000 active. AID 624291; note: nearly all actives have a fitted effect of over 60% in size
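alpha7betagal+/- myoblasts (passage 13, 250/well) treated 48 h at 37C with compounds at 1:260 dilution of DMSO stock. Lysed, then beta-galactosidase activity read as FDG fluorescence (ex 480/em 540) after 30 min, with pre-read for autofluorescence.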
Each line names hits and unclear results; the compound was inactive in the other large screens; ! = not active in a repeat. Calls come from the whole dose curve; as a rule, active = well fitted activation curve with a large enough effect; inconclusive = small, poorly fitted or top-dose-only effect; inactive = no such curve, though single readings can be large or run the other way.

COc1ccc2c(c1)C1=NN(/C(C)=C/C(C)=O)C(c3cccc(F)c3)C1CC2 (stereo not given)	Mito fusion act 18µM, MCF10A rerep inconclusive
CCC1C/C(=C\c2cc(OC)c(OC)cc2OC)C(=O)/C(=C/c2cc(OC)c(OC)cc2OC)C1 (stereo not given)	SW480 rereplic 18.4µM, MCF10A rerep 4.61µM
COc1cc2ccccc2cc1-c1nnc(COc2ccccc2)o1	Mito fusion act 10µM
COc1ccc2c(c1)OC[C@H]1[C@H]2N2C(=O)c3cc(F)ccc3NC(=O)[C@@]2(C)[C@H]1c1ccccc1	SW480 rereplic inconclusive, MCF10A rerep inconclusive (no result: Mito fusion act)
O=C(c1ccc2c(c1)[nH]c(=S)n1c3ccccc3nc21)N1CCN(c2ncccn2)CC1	MCF10A rerep 9.2µM (no result: AT treatment)
CCOC(=O)c1c(-c2ccc(C)cc2)csc1NC(=O)CCN1CC(C)OC(C)C1 (stereo not given)	Mito fusion act 12.6µM, MCF10A rerep 20.6µM
CC(=O)Nc1cc(NC(C)=O)cc(C(=O)NCC2(N3CCOCC3)CCCCC2)c1	none
CCCOc1cccc(-c2nn(-c3ccccc3)cc2/C=C(\C#N)C(=O)NCCCn2ccnc2)c1	SW480 rereplic inconclusive, MCF10A rerep inconclusive
COc1ccc(N2CCN(C(=O)CSc3nnnn3-c3ccc4c(c3)OCCO4)CC2)cc1	MCF10A rerep 16.4µM
CN(C)c1oc(-c2ccccc2)nc1C#N	none
COc1cc(OC)c(OC)cc1/C=C1/Cc2ccccc2C1=O	none
CSc1nc2ccccc2cc1/C=C(\C#N)c1cccc(Cl)c1	SW480 rereplic inconclusive, MCF10A rerep 8.2µM
O=C1C=C(c2ccc3cc[nH]c3c2)C[C@@H](c2ccc3c(c2)OCO3)C1	Mito fusion act inconclusive, SW480 rereplic inconclusive, MCF10A rerep 21µM
COc1cccc(C(=O)Nc2ccc3nc(N4CCN(c5ncccn5)CC4)cc(C)c3c2)c1OC	none (no result: SW480 rereplic, MCF10A rerep, Integrin act MD)
Cn1ncc([N+](=O)[O-])c1C(=O)Nc1ccc(C2CCCCC2)cc1	SW480 rereplic 12µM, Integrin act MD inconclusive
Cc1ccc(OCc2cc(C(=O)N3CCN(C4CCCCC4)CC3)no2)cc1C	MCF10A rerep 12µM
CCC[C@H]1CN(c2ccccc2)C(=O)[C@@H]1CC(=O)Nc1ccc(Br)cc1	none (no result: Mito fusion act, AT treatment, SW480 rereplic, MCF10A rerep)
CN(C)Cc1ccccc1Sc1ccccc1Br	none
CCNC1=C(Cl)C(=O)c2ccccc2C1=O	SW480 rereplic inconclusive, MCF10A rerep inconclusive (no result: AT treatment)
Cc1ccccc1OCC(=O)N1N=C(C(F)(F)F)CC1(O)C(C)(C)C (stereo not given)	none
CNC(=S)N(CCO)Cc1cc2cc3c(cc2[nH]c1=O)OCO3	none
Cc1nn(Cc2ccccc2Cl)c(C)c1NC(=O)c1cc(-c2ccc(F)cc2)on1	MCF10A rerep 4.1µM
COc1ccccc1CNC(=O)[C@H](CCSC)NC(=O)[C@@H]1Cc2ccccc2CN1	SW480 rereplic 7.3µM
COC(=O)C1=C(C)NC(=O)/C1=C\c1cc(C)n(-c2c(C)cccc2C)c1C	SW480 rereplic inconclusive, MCF10A rerep 5.8µM (no result: AT treatment)
Cc1ccc(-c2csc(/C=C3\SC(C)C(=O)N3CC(=O)Nc3ccccc3F)n2)cc1 (stereo not given)	MCF10A rerep 18µM
CC(C)Oc1ccc2c(=O)c(-c3ccccc3)coc2c1	Mito fusion act 25µM! (no result: Integrin act MD)
CN(Cc1ccccc1)C(=O)C1CCN(S(=O)(=O)c2cccc3nsnc23)CC1	SW480 rereplic 21µM
O=C(Nc1ccc(F)c(Cl)c1)C1CCCC1	SW480 rereplic 5.8µM, MCF10A rerep inconclusive (no result: Mito fusion act, AT treatment)
CC(C)CC(=O)N1CCN(Cc2ccc(Cl)cc2)CC1	MCF10A rerep inconclusive
Cn1c2ccsc2c2ncn(Cc3ccc(F)cc3)c(=O)c21	SW480 rereplic 0.259µM, MCF10A rerep inconclusive (no result: Integrin act MD)
CSc1ccccc1C(=O)N1CCN(c2cccc(Cl)c2)CC1	SW480 rereplic 23µM, MCF10A rerep inconclusive
CCc1nc(SCC(=O)O)c(C#N)cc1C	none
O=C(O)c1cc2ccccc2c2c1C(=O)c1ccccc1-2	none (no result: Mito fusion act, AT treatment, SW480 rereplic, MCF10A rerep)
CC12CCC3c4ccc(O)cc4CCC3C1CC(=NO)C2O (stereo not given)	none (no result: Mito fusion act, AT treatment)
C[C@H](CO)N1C[C@H](C)[C@H](CN(C)Cc2ccncc2)Oc2ncc(Br)cc2C1=O	none (no result: Mito fusion act, AT treatment, SW480 rereplic, MCF10A rerep)
CCc1nn(C(CC)C(=O)NCc2cccc(OC)c2)c(=O)c2cc3occc3n12 (stereo not given)	Mito fusion act inconclusive, MCF10A rerep inconclusive
COc1ccc(/C=C/C(=O)c2ccc([N+](=O)[O-])o2)cc1OC	AT treatment inconclusive, SW480 rereplic inconclusive, MCF10A rerep inconclusive
COc1cc2c(c(OC)c1OC)-c1ccc(NC(=O)c3ccc(F)cc3)c(=O)cc1[C@@H](NC(C)=O)CC2	AT treatment inconclusive, SW480 rereplic inconclusive, MCF10A rerep 3.3µM
O=C(O)c1cc2ccccc2c2cc(Br)ccc12	Mito fusion act 11.2µM
C/C(N)=C(/C#N)C(=O)CSc1cc(C)c2cc(C)cc(C)c2n1	none
CCCOc1ccc(C(F)(F)F)cc1NC(=O)CCc1c(C)noc1C	SW480 rereplic inconclusive, MCF10A rerep inconclusive
Cc1ccccc1Cn1c(=O)n(CCCC(=O)NCc2ccco2)c(=O)c2ccccc21	none
O=C(NCCc1ccc2c(c1)OCCO2)c1ccccn1	none
CCOc1nc(-c2ccccc2Cl)nc2ccccc12	none
COc1ccc(OCc2cc(C(=O)NCCc3ccccc3)no2)c(Cl)c1	SW480 rereplic 21µM, MCF10A rerep 18µM
Cn1cnc([N+](=O)[O-])c1Oc1ccc2ccccc2c1	SW480 rereplic 6.5µM, MCF10A rerep 4.1µM
Nc1nc(NC(=O)CCC(=O)O)nn1-c1ccccc1	none
N#CC1=C(N)OC2=C(CC/C2=C\c2ccccc2)C1c1ccccc1 (stereo not given)	SW480 rereplic 15µM, MCF10A rerep 5.8µM
CC(=O)c1ccc(S(=O)(=O)N(C)CC(=O)N2CCCCCC2)cc1	none
CCN(Cc1nc2cc(Cl)ccc2c(=O)[nH]1)C(=O)c1cc(C2CC2)nn1-c1ccccc1	Mito fusion act inconclusive, MCF10A rerep 16µM
Cc1c(C(=O)O)sc2ncnc(N3CCCCC3C)c12 (stereo not given)	none
COc1ccc(Cl)cc1NC(=O)CN(C)C(=O)c1cc2c(s1)CCCC2	Mito fusion act inconclusive, SW480 rereplic 18µM, MCF10A rerep inconclusive
CC(=O)Oc1c(S(=O)(=O)c2ccc(C)cc2)c(C)nn1C(C)(C)C	SW480 rereplic inconclusive, MCF10A rerep inconclusive
O=C(Nc1cccc(C(F)(F)F)c1)c1cccnc1N1CCCC1	none
CCOc1cc(CNc2ccc(N3CCCC3)cc2)cc(Cl)c1OC	SW480 rereplic 16µM, MCF10A rerep inconclusive
